{"source": "PubChem BioAssay (Tox21)", "note": "Results filed as inconclusive are left out. Unmarked numbers belong to inactive results. Active and inactive are the calls of the source. The call rests on the fitted dose curve; in most records, active means well fitted inhibition curve with a large enough effect in the repeat runs; inconclusive means weak or mixed curves, or effect the other way; inactive means no such curve, though single readings can be large or run the other way. On the % scale 0 is the no-effect control and ±100 the full control effect; potency means the concentration at half of the fitted maximal effect."}
{"test": "qHTS assay to identify small molecule antagonists of the retinoic acid receptor (RAR) signaling pathway (AID 1159552; further: nearly all actives have a fitted effect of over 50% in size)", "conditions": "C3RL4 RARE luciferase reporter, retinol-stimulated, 6 h; series mostly up to 92.4 µM; activity, negative = inhibition: at the top concentration", "text": "National Center for Advancing Translational Sciences [NCATS]\nNIH Chemical Genomics Center [NCGC]\nU.S. Environmental Protection Agency [EPA]\nNational Institutes of Environmental Health Sciences [NIEHS]\nNational Toxicology Program [NTP]\nU.S. Food and Drug Administration [FDA]\nAll-trans Retinoic acid (atRA) is the potent natural metabolite of retinol and plays an important role in normal embryonic development and maintenance of cellular phenotype in adult animals. atRA is the activating ligand for the retinoic acid receptors (RARs) which form heterodimers with retinoid X receptors (RXRs) on the retinoic acid response element (RARE). Through activation of the RAR/RXRs nuclear receptors, atRA regulates the transcription of a large number of protein-coding genes and regulatory RNAs. Intracellular levels of atRA are controlled by the retinol signaling pathway (RSP) that regulates the biosynthesis and catabolism of atRA to maintain physiological levels. Chemicals that interfere with the RSP can cause abnormal intracellular levels of atRA and therefore are potential developmental toxicants. To assess compounds for the potential adverse effect on embryonic development through interfering with retinol signaling, a cell-based RARE luciferase reporter gene assay was used. C3RL4 cell line (OARSA/CFSAN/FDA, Laurel, MD) was used to screen Tox21 10K compound library for identifying inhibitors of the RSP.\nTox21 Assay Protocol Summary:\nC3RL4 cells were seeded at 1,000/well in 4 uL of assay medium into white solid 1,536-well tissue culture plates (Greiner Bio-One North America Inc. Monroe, NC) using a Multidrop Combi (Thermo Scientific, Waltham, MA) dispenser. After incubation at 37 C and 5% CO2 for an overnight, 23 nL of compounds dissolved in DMSO, positive control or DMSO only were transferred by a Pintool station (Kalypsys, San Diego, CA). One ul of 1 uM (final concentration) of Retinol was added right after the compound addition by using a Flying Reagent Dispenser (FRD) (Aurora Discovery, San Diego, CA). After 6 hr incubation at 37 C and 5% CO2, 5 uL of Amplite Luciferase reagent (AAT Bioquest Inc. Sunnyvale, CA) was added to each assay plate using an FRD. Luminescence was quantified on a ViewLux plate reader (PerkinElmer, Waltham, MA) after 30 min incubation at room temperature."}
{"smiles": "NCCCOCCOCCOCCCN", "activity, negative = inhibition": "-1.9%"}
{"smiles": "C1=Cc2ccccc2C1", "activity, negative = inhibition": "-19%"}
{"smiles": "CCOC(=O)[C@H](CCc1ccccc1)N[C@H]1CCc2ccccc2N(CC(=O)O)C1=O", "Potency": "29.8 µM (active)"}
{"smiles": "O=S1(=O)c2cccc3cccc(c23)N1CCCN1CCN(c2ccc(F)cc2)CC1", "activity, negative = inhibition": "1.64% [at 42.5 µM]"}
{"smiles": "CC1=CC(=O)/C(=C(/C)O)C(=O)O1", "activity, negative = inhibition": "5.59%"}
{"smiles": "O=C(O)c1cn(C2CC2)c2cc(Cl)c(F)cc2c1=O", "activity, negative = inhibition": "-0.176% [at 42.5 µM]"}
{"smiles": "O=C1CCCCCO1", "activity, negative = inhibition": "1.53%"}
{"smiles": "O=C1[C@H](CC[C@H](O)c2ccc(F)cc2)[C@@H](c2ccc(O)cc2)N1c1ccc(F)cc1", "activity, negative = inhibition": "-19.1% [at 42.5 µM]"}
{"smiles": "CC(C)(C)c1ccc(OCC2CO2)cc1", "note": "(stereo not given)", "activity, negative = inhibition": "49.1%"}
{"smiles": "CC(=O)O[C@@H]1C(=O)O[C@@H]2[C@H]1OC(=O)[C@@H]2OC(C)=O", "activity, negative = inhibition": "-14.4% [at 42.5 µM]"}
{"smiles": "N#CCc1cccc(C(F)(F)F)c1", "activity, negative = inhibition": "129%"}
{"smiles": "O=C(O)COC(=O)Cc1ccccc1Nc1c(Cl)cccc1Cl", "activity, negative = inhibition": "6.59% [at 42.5 µM]"}
{"smiles": "CCCCOc1ccc(CC(=O)NO)cc1", "activity, negative = inhibition": "104% [at 42.5 µM]"}
{"smiles": "NC1CCN(c2nc3c(cc2F)c(=O)c(C(=O)O)cn3-c2ccc(F)cc2F)C1", "note": "(stereo not given)", "activity, negative = inhibition": "-9.64% [at 42.5 µM]"}
{"smiles": "COc1ccc(C(C)=O)cc1", "activity, negative = inhibition": "4.42%"}
{"smiles": "CN(C)CC/C=C1\\c2ccccc2COc2ccccc21", "Potency": "21.1 µM (active)"}
{"smiles": "C=C(C)C(=O)OCCN(C)C", "activity, negative = inhibition": "51.5%"}
{"smiles": "C=CCCCCCC", "activity, negative = inhibition": "109%"}
{"smiles": "OCCC1CCCCN1", "note": "(stereo not given)", "activity, negative = inhibition": "2.27%"}
{"smiles": "CN(C)CC[C@@H](c1ccc(Br)cc1)c1ccccn1", "activity, negative = inhibition": "-16.1% [at 42.5 µM]"}
{"smiles": "Cc1ccc(C(C)c2ccc(C)c(C)c2)cc1C", "activity, negative = inhibition": "-0.23%"}
{"smiles": "Nc1nc(CC(=O)O)cs1", "activity, negative = inhibition": "2.28%"}
{"smiles": "C=C(C)C(=O)OC(C)C", "activity, negative = inhibition": "164%"}
{"smiles": "CC(C(=O)O)c1ccc(C(=O)c2ccccc2)s1", "note": "(stereo not given)", "activity, negative = inhibition": "142% [at 42.5 µM]"}
{"smiles": "CC(O)C1CCCCC1", "note": "(stereo not given)", "activity, negative = inhibition": "6.44%"}
{"smiles": "CC(=O)CC(=O)c1ccccc1", "activity, negative = inhibition": "39.1%"}
{"smiles": "Nc1ccc(C(=O)Nc2ccccc2N)cc1", "activity, negative = inhibition": "99.9% [at 42.5 µM]"}
{"smiles": "CCCCOc1cc(C(=O)OCCN(CC)CC)ccc1N", "activity, negative = inhibition": "1.45% [at 42.5 µM]"}
{"smiles": "N#Cc1c(F)cccc1F", "activity, negative = inhibition": "-3.12%"}
{"smiles": "O=C(O)/C=C/c1cnc[nH]1", "activity, negative = inhibition": "30.3%"}
{"smiles": "Oc1ccc2c(c1)OCO2", "activity, negative = inhibition": "-2.06%"}
{"smiles": "NC[C@H]1O[C@H](O[C@H]2[C@H](O)[C@@H](O[C@H]3O[C@H](CO)[C@@H](O)[C@H](N)[C@H]3O)[C@H](N)C[C@@H]2N)[C@H](O)[C@@H](O)[C@@H]1O", "activity, negative = inhibition": "7.6% [at 8.39 µM]"}
{"smiles": "CCOc1ccc(NC(=O)CC(C)=O)cc1", "activity, negative = inhibition": "29.7%"}
{"smiles": "O=C(C(=O)c1ccc(Br)cc1)c1ccc(Br)cc1", "activity, negative = inhibition": "45.5% [at 19 µM]"}
{"smiles": "O=c1[nH]cnc2ccccc12", "activity, negative = inhibition": "26.9%"}
{"smiles": "C#CCOC(=O)[C@@H](C)Oc1ccc(Oc2ncc(Cl)cc2F)cc1", "activity, negative = inhibition": "1.18%"}
{"smiles": "COC(Cc1ccccc1)OC", "activity, negative = inhibition": "8.19%"}
{"smiles": "O=CNc1ccccc1", "activity, negative = inhibition": "42.7%"}
{"smiles": "CCCCC(CC)(CO)CO", "activity, negative = inhibition": "7.87%"}
{"smiles": "Cc1ccc(O)c([C@H](CCN(C(C)C)C(C)C)c2ccccc2)c1", "activity, negative = inhibition": "-13.4% [at 42.5 µM]"}
